# Test results taken from PubChem BioAssay AID651650 (Sanford-Burnham Center for Chemical Genomics, 2012).
# Biological target: Neuropilin-1 (Homo sapiens) (UniProt O14786)
# Test: NRP-1 b1b2 CendR peptide binding inhibitors, dose response, biochemical, FP and AlphaScreen panel (AID 651650)
# Conditions: NRP-1 b1b2 / RPARPAR peptide binding, FP or AlphaScreen; run 1, at 100 µM (top of the series)
# Sequence of Neuropilin-1 (Homo sapiens) (O14786 whole entry, looked up): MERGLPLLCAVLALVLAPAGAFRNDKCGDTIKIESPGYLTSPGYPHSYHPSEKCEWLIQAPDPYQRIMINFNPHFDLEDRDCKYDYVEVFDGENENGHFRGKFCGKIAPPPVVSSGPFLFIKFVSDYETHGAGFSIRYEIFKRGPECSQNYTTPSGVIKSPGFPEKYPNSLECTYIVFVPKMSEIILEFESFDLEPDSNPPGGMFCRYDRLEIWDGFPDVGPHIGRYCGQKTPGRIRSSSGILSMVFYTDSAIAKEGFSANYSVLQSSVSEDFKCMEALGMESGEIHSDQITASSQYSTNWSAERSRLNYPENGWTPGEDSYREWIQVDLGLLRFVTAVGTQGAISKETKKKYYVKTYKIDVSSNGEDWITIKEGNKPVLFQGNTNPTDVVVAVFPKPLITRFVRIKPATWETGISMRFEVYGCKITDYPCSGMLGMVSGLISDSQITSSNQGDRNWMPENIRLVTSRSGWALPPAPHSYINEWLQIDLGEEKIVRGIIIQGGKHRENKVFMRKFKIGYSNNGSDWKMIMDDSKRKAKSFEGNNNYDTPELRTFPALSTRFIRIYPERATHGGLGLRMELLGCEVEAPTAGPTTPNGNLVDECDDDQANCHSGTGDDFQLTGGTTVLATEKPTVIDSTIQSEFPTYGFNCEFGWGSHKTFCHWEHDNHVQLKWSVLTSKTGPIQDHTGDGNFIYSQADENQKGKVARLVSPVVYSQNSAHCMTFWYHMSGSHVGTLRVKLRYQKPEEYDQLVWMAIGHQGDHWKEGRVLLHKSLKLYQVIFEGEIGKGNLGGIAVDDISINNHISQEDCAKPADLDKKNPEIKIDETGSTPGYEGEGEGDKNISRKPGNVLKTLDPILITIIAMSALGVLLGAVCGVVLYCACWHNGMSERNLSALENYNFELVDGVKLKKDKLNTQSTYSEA
row,SMILES,inhibition [%]
1,NC(=O)C1CCCN(C(=O)c2ccc3nc(Cc4cccc(Cl)c4)oc3c2)C1 (stereo not drawn),101
2,Cc1occc1C(=O)N1N=C(C2CC2)CC1(O)C(F)(F)F (stereo not drawn),35.3
3,Cc1csc(NC(C)c2nc3cc(C(F)(F)F)ccc3n2CCCO)n1 (stereo not drawn),89.7
4,CCNC(=O)C1(C)CCCN(C(=O)c2nc(C)oc2C)C1 (stereo not drawn),20.1
5,CC(C)(C)OC(=O)N1CCN(C(=O)c2[nH]cnc2C(=O)NCc2ccccc2)CC1,34.4
6,CCCCn1nnnc1C(c1cc2ccccc2o1)N(C)Cc1ccc(Cl)c(Cl)c1 (stereo not drawn),104
7,Cc1cccc(NS(=O)(=O)c2cccs2)c1,44.9
8,O=C(NCc1ccccc1)C(c1cccnc1)N(C(=O)c1ccccn1)c1ccccc1F (stereo not drawn),43.9
9,O=C(c1ccccn1)N1CCN(S(=O)(=O)c2ccccc2)CC1,80.9
10,CCOC(=O)C1=C(O)C(=O)N(c2ccccc2)C1c1cccc([N+](=O)[O-])c1 (stereo not drawn),26.5
11,O=C(CCC(=O)Nc1ccccc1Cl)NN=C1CCCC1,67.6
12,CCOC(=O)Cn1c(=O)n(Cc2ccco2)c(=O)c2ccc(C(=O)NC3CCCC3)cc21,61
13,Cc1ccc(C(=O)O)cc1NC(=O)Nc1cccc2ccccc12,30.6
14,Cn1c(=NC(=O)COc2ccccc2)sc2ccccc21,-1.2
15,CC(C)(C)OC(=O)N1CCC(NC(=O)c2nc[nH]c2C(=O)N2CCc3ccccc3C2)CC1,25.2
16,CCOc1ccc(/C=C2/Sc3ccc(C(=O)NCC4CCCO4)cc3N(C)C2=O)cc1OC (stereo not drawn),77.7
17,CCOc1ccc(S(=O)(=O)N2CCN(C(=O)c3sccc3C)CC2)cc1,101
18,O=C(CSc1nc2ccccc2c(=O)n1-c1ccc(F)cc1F)Nc1ccc2c(c1)CCC2,21.2
19,Cc1ccc(C(=O)OCC(=O)c2ccc(Cl)s2)s1,32

row,SMILES,inhibition [%]
1,Cc1ccc(C(=O)NCCCc2ccccc2)c(C)c1,37.1
2,Cc1cc(C)n(-c2nnc3n2N=C(c2c[nH]c4ccccc24)CS3)n1,2.19
3,O=C(Cc1ccc(F)cc1)N1CCN=C1SCc1ccc([N+](=O)[O-])cc1,18.7
4,COc1cc2oc(=O)ccc2cc1[C@@H](O)[C@@H]1OC(C)(C)OC1(C)C,10.7
5,COc1ccc(C(O)c2nc(-c3ccc4ccccc4c3)cs2)cc1 (stereo not drawn),26.1
6,O=C(O)c1cc(NCc2ccc(F)cc2)ccc1N1CCOCC1,46.8
7,COc1cc(C(=O)OCC(=O)Nc2c(F)c(F)c(F)c(F)c2F)cc(OC)c1OC,17.8
8,COC(=O)CCCC1=CC2=CC(=O)C(C)(OC(=O)c3cccs3)C(=O)C2=CN1CCCOC(C)C (stereo not drawn),93.3
9,Cc1ccc(NC(=O)c2ccc3c(c2)OCCO3)cc1S(=O)(=O)Nc1cccc(Cl)c1,4.91
10,C[C@@H](NC(=O)c1nc[nH]c1C(=O)NCc1ccccc1)c1ccccc1,23.1
11,CCOc1cc(C(=O)NCCN2CCOCC2)cc(OCC)c1OCC,23.9
12,CN1CCC(=NNC(=O)c2ccco2)CC1,17.4
13,NC(=O)c1c(NC(=O)C(=O)N2CCOCC2)sc2c1CCCC2,16.2
14,CC(C)C1=C2CCCCC2NC(=O)N1 (stereo not drawn),32.2
15,O=C(COC(=O)C1CC(=O)N(Cc2ccccc2)C1)Nc1ccccc1F (stereo not drawn),56.9
16,COc1ccc(-c2csc(NCCc3nc4cc(C(=O)NCCCO)ccc4n3Cc3ccc(C)cc3)n2)cc1,90.9
17,C=C1CCN(C(C(=O)OC)C(C)C)S(=O)(=O)c2ccc(F)cc21 (stereo not drawn),68
18,Cc1ccc(Nc2c(-c3ccccc3O)nc3ncccn23)cc1,19.2
19,CCOC(=O)c1ccc(N2CCN(C(=O)c3ccccc3)CC2)c(NC(=O)c2ccco2)c1,40.4
